Screening results as filed in PubChem BioAssay.
GPR151 ag – activators of human GPR151, primary screen, cell-based, PathHunter beta-arrestin, luminescence. G-protein coupled receptor 151 (Homo sapiens), Q8TDV0. PathHunter beta-arrestin GPR151 cells. activation, % at 11.2 µM. hit rate 1% among 650,000. AID 1508602, 2020; in the data active means activation above about 4.9%;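 further: 0% = median of compound wells and 100% = cells with positive control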
TEAD-YAP inh – TEAD-YAP interaction inhibition, primary screen, TEAD-YAP interaction inhibitor project, luminescence, HEK-TIYL cells; TEAD-Gal4/YAP UAS-luciferase luminescence; inhibition, % at 9.12 µM; hit rate 1.4% among 640,000; in the data active means inhibition above about 32%;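 further: 0% = median of test compound wells and 100% = reference inhibitor wells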
FBW7 act – FBW7 E3 ligase activators, primary screen, biochemical, AlphaScreen, human. normalized activity (activation), % at 26.1 µM. AlphaScreen FBW7–phospho-cyclin E peptide binding, activator screen. F-box/WD repeat-containing protein 7 (Homo sapiens), Q969H0. AID 1259310, 2017. hit rate 0.13% among 650,000; in the data active means normalized activity above about 1.9%;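 further: purified mutant Fbw7 with reduced substrate affinity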
Target sequence (Q969H0 whole entry, looked up): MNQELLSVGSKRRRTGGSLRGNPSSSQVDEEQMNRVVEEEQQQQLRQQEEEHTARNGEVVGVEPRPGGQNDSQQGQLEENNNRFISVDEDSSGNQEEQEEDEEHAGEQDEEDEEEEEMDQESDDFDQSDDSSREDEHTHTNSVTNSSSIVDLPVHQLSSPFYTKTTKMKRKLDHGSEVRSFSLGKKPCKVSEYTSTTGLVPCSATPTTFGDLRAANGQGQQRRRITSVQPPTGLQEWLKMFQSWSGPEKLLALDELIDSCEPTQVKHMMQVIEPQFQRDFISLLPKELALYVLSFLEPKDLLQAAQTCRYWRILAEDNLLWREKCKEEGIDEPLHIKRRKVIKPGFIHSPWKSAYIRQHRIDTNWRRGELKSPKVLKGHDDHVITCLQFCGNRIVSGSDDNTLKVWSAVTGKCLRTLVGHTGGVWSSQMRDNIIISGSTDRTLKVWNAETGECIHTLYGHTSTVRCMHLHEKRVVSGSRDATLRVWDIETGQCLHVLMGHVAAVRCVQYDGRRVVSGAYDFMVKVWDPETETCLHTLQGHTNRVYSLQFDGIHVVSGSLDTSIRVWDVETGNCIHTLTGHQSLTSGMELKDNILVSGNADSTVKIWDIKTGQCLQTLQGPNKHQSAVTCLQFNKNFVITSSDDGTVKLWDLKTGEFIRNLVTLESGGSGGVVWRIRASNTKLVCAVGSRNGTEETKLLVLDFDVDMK
MITF inh – MITF inhibitors, primary screen, biochemical, AlphaScreen, human | Microphthalmia-associated transcription factor (Homo sapiens), O75030 | AlphaScreen MITF homodimerization, bead proximity signal | inhibition, % at 2.6 µM | hit rate 0.91% among 650,000 | AID 1259374, 2018; in the data active means inhibition above about 50%;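 further: 0% = vehicle wells with protein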
GPR151 confirm – GPR151 activators, triplicate retest, confirmation, cell-based, PathHunter beta-arrestin, luminescence; shares compounds with GPR151 ag; GPR151 PathHunter beta-arrestin cells, 90 min; % of EA-reagent control over plate median; activation, % at 11.2 µM; 6,700 tested, under 10 active;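 active means mean percent activation across replicates above the confirmation screen cutoff of 4.91%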
GPR119 ag – GPR119 activators in beta-arrestin cells, counter-screen for GPR151 activator project, cell-based, PathHunter beta-arrestin, luminescence, triplicate; 90 min; 0 = compound-well median, 100 = enzyme-acceptor control; AID 1508611, 2020; activation, % at 11.2 µM; hit rate 0.3% among 6,700; shares compounds with GPR151 ag;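 active means mean percent activation in the counterscreen above 29.09%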;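 further: counterscreen on off-target GPR119 to flag nonselective hits from the GPR151 activator screen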
Starred values were filed as active, the others as inactive; . = no result shown; ! = not active in a repeat. In the library only some 3.5% were active in any assay of this set; here they are far more common.

SMILES	GPR151 ag	TEAD-YAP inh	FBW7 act	MITF inh	GPR151 confirm	GPR119 ag
Cc1nc2c(C(=O)N3CCCC3)cnn2c(C)c1Cc1cccc(Cl)c1	5.5*	-13.6	0.0	15.3	0.6	13.7
COc1ccc(NC(=O)COc2ccc(Cl)cc2)cc1NC(=O)c1ccco1	6.0*	5.7	-0.1	-1.6	-0.1	-2.8
Cn1nccc1Nc1nccc(Nc2ccccc2)n1	7.5*	-4.8	0.0	-4.6	0.8	5.2
COc1ccc(NC(=O)C2C3C=CC4(O3)C2C(=O)N(C(C)CCc2ccccc2)C4C(=O)NC2CCCC(C)C2C)cc1 (stereo unspecified)	7.0*	9.0	-0.1	0.7	-0.1	-3.1
CC(C)Cc1ccc(C(C)C(=O)O)cc1 (stereo unspecified)	0.2	9.8	0.0	2.4	.	.
O=C(Nc1nc(-c2ccccc2)c(C(=O)c2ccccc2)s1)c1cc(Cl)ccc1[N+](=O)[O-]	1.2	1.4	-0.1	-0.2	.	.
CNC(=S)Nc1ccccc1Cl	0.9	3.9	0.0	-3.2	.	.
CN(C)c1ccc2c(c1)OC(N)=C(C#N)C2c1ccc(F)cc1 (stereo unspecified)	0.6	3.3	-0.1	-8.0	.	.
O=C(Cn1cnc2ccccc21)NCCCN1CCOCC1	5.9*	3.6	-0.1	8.1	0.5	-1.3
Cc1cc(C)nc(N2CCC(NC3CCCCCC3)CC2)n1	-1.3	6.3	0.8	-13.7	.	.
COc1ccc(S(=O)(=O)Oc2cccc(C=C3C(=O)NC(=O)NC3=O)c2)cc1	6.1*	-9.8	-1.0	-5.2	-0.1	7.5
CN(C)C(NC(=O)Cc1ccccc1)C(Cl)(Cl)Cl (stereo unspecified)	6.0*	-2.5	-0.1	26.6	-0.8	-7.8
CSc1nc(C(=O)N2CCc3nnc(CNC(=O)c4cccc(F)c4)n3CC2)cs1	5.2*	2.8	0.0	8.7	0.7	4.0
Cc1cc(C)nc(N2CCC(CNC(=O)C3CCCC3)CC2)n1	0.1	15.0	0.1	-1.4	.	.
CCCc1ccc(OCC(=O)Nc2ccc(N(CC)CC)cc2)cc1	2.1	3.4	-0.2	14.8	.	.
COC(=O)c1[nH]ncc1Br	6.1*	2.7	0.0	7.9	-0.2	-13.8
COc1ccc(CSc2nnnn2C)cc1F	5.5*	-7.7	0.1	3.4	-0.1	-7.0
COC(=O)Cc1ccc(NC(=O)c2ccccc2I)cc1	0.1	-7.7	-0.1	-7.0	.	.
CC(=O)Nc1ccc(NC(=O)C(C)Sc2ccccc2)cc1 (stereo unspecified)	11.4*	-13.8	0.0	8.8	0.2	6.5
C/C(=N/NC(=O)C(O)c1ccccc1)c1ccc(NC(=O)C(F)(F)F)cc1 (stereo unspecified)	1.9	-33.5	-0.2	-7.1	.	.
Cn1ccnc1SCCNC(=O)CC1C(=O)NCCN1CC1CCCCC1 (stereo unspecified)	7.6*	9.9	0.1	15.3	0.1	6.1
Cc1cccc(CCNS(=O)(=O)c2c(C)n[nH]c2C)c1	-1.0	-3.4	-0.1	-3.6	.	.
O=C(CSc1nc(=O)n(CCCO)c2c1CCCC2)N1CCN(c2ccccc2)CC1	-1.4	6.2	0.2	8.1	.	.
O=C(N/N=C\c1ccc(Br)cc1)c1cc([N+](=O)[O-])cc([N+](=O)[O-])c1	-0.7	-2.8	-0.1	2.9	.	.
CCOC(=O)Cc1ccc(N(Cc2ccc(Cl)cc2)S(=O)(=O)c2ccc3c(c2)OCCO3)cc1	0.0	-3.6	0.1	16.6	.	.
SMILES	GPR151 ag	TEAD-YAP inh	FBW7 act	MITF inh	GPR151 confirm	GPR119 ag
COc1cc(/C=N\Nc2cc(=O)n(C)c(=O)n2C)ccc1O	5.7*	23.7	-0.1	20.8	-1.4	-11.2
CC(C(=O)O)c1ccc(CC2CCCC2=O)cc1 (stereo unspecified)	6.7*!	4.4	0.0	4.5	-0.1	0.6
C=CCCC(=O)N1CCC(C(=O)Nc2ccc(-c3nc4ccccc4o3)cc2)CC1	0.0	-8.9	0.1	9.7	.	.
O=C(CN1CC(=O)N2CCCC2C1=O)NCCc1ccccc1 (stereo unspecified)	-1.9	1.4	-0.2	-4.1	.	.
O=C(CN1CCC(c2nc3ccccc3[nH]2)CC1)Nc1ccc(N2CCCC2)cc1	0.4	19.5	-0.1	13.9	.	.
O=C(Nc1cc(C(F)(F)F)ccc1N1CCOCC1)c1cc([N+](=O)[O-])ccc1Cl	5.6*	81.2*	0.2	7.9	-0.5	-6.8
COC(=O)c1ccc(N2C(=O)c3ccc(NC(C)=O)cc3C2=O)cc1	11.1*	5.0	0.0	3.9	-1.3	-12.1
Cc1ccc(S(=O)(=O)Nc2nc(O)c(C3=c4cc([N+](=O)[O-])ccc4=NC3=O)s2)cc1	1.9	-1.9	0.0	10.6	.	.
COc1ccc(CCn2c(SCC(=O)NCc3ccccc3)nc3ccccc3c2=O)cc1OC	2.3	1.1	0.0	2.6	.	.
Cc1csc(NC(=O)CSc2nc(C3CC3)nc3sc(C)c(C)c23)n1	6.3*	-17.5	0.0	9.0	0.8	7.4
O=C(CN1CCCCCC1)N/N=C/c1ccc(F)c(Br)c1	-0.2	-12.5	-0.1	32.2	.	.
COc1ccc(C2=NS(=O)(=O)N(C)C(C(=O)Nc3ccc(F)cc3F)=C2)cc1OC	0.2	22.8	-0.1	-3.1	.	.
CC(=O)Nc1cc(C(=O)c2ccccc2)ccc1N1CCOCC1	6.1*	4.4	-0.2	-0.7	0.7	-3.9
Cc1ccc(C(=O)CCC(=O)Nc2cc(C)[nH]n2)cc1	1.9	21.0	-0.1	7.6	.	.
CCOC(=O)COc1ccc2c(=O)c(-c3ccccc3F)c(C)oc2c1	6.2*	-0.3	-0.1	0.4	-0.7	-3.2
COc1ccc(S(=O)(=O)NCCSC(C)(C)C)c(Cl)c1Cl	8.6*	-2.8	0.0	7.5	1.6	8.2
CC(=O)Nc1cccc(NC(=O)CSc2nnnn2-c2ccc3c(c2)OCO3)c1	5.6*	-1.4	0.6	6.4	0.2	10.9
COc1ccc(OC)c([C@@H]2Nc3ccc(C(=O)O)cc3[C@@H]3C=CC[C@@H]32)c1	-1.1	-6.5	-0.1	30.7	.	.
Cc1nc(Nc2ccc(N(C)C)cc2)nc(Nc2ccc(N(C)C)cc2)c1[N+](=O)[O-]	10.1*	-10.6	-0.2	2.1	1.1	9.3
COc1ccccc1CN1CCC(C)CC1	0.4	-7.0	-0.1	-3.5	.	.
CCN(CC)S(=O)(=O)c1ccc(OCc2ccccc2C#N)c([N+](=O)[O-])c1	5.0*	7.4	-0.2	-8.9	0.1	0.6
Cc1nc2c(-c3ccccc3)c(C)nn2c(C)c1CCC(=O)Nc1ccccn1	5.0*	-1.3	-0.1	1.2	-0.1	2.7
COc1ccccc1OCc1nnc(SCC(=O)N(C)C)o1	0.0	-8.4	1.0	-5.2	.	.
O=C(/C=C/c1cccs1)NCC1CCN(C(=O)/C=C/c2cccs2)CC1	0.8	-6.5	0.1	17.2	.	.
NC(=O)NC(=O)C[n+]1ccc(C(N)=O)cc1	-0.2	0.7	0.0	4.7	.	.
Cc1ccccc1CNC(=O)c1ccc(C2SCC(=O)N2Cc2ccccc2)cc1 (stereo unspecified)	1.6	3.2	0.0	-1.2	.	.
COc1cccc(-c2ccc(OCCCc3ccccn3)nc2)c1	5.8*	-39.8	-0.2	5.9	0.5	3.3
